This is an account of results in PubChem BioAssay.

For assay [1], the system named is Human papillomavirus type 1a protein E7 (residues 44-93). Kind of assay: HPV1a E7 fragment binders on microarrays, primary screen, biochemical, small-molecule microarray, residues 44-93, 635 nm fluorescence (AID 1108).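 Note: E7 fragment applied at 1 µg/mL in TBST for 1 h at 4 C; score combines spot fluorescence with its signal to noise ratio.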 The note with it: small-molecule microarray binding, fluorescence 635 nm; higher = more signal.
The nature of assay [2]: modulators of HCV replicon luciferase signal, primary screen, HCV replication inhibitor project, Huh7 cells, luciferase reporter (AID 1109).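 Note: huh7 hepatoma cells harbouring a luciferase neomycin HCV replicon reporter; luciferase luminescence as measure of HCV replicon replication; test concentration not given here.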 The note with it: 48 h, higher = more signal. For orientation: Replicon systems follow genome replication, usually without infectious particles.
Assay [3] addresses Left-right determination factor 2 (Homo sapiens) (UniProt O00292). Description: LEFTY2 binders on small-molecule microarrays, primary screen, biochemical, small-molecule microarray, 635 nm fluorescence scan (AID 1110). The settings on record: LEFTY2 binding, higher = more signal.
The target of assay [4] is Calmodulin-1 (Homo sapiens) (UniProt P0DP23). Description: CALM1 binders on microarrays, EGTA buffer, profiling panel, biochemical, small-molecule microarray, Cy5-labelled CALM1 (AID 1111).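 Note: labelled calmodulin applied in Tris saline Tween buffer holding calcium plus EGTA and DTT.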 The note with it: Cy5-CALM1 binding fluorescence, higher = more signal.
For assay [5] the target is unchanged. Description: calcium-bound CALM1 binders on microarrays, profiling panel, artefact control for SMM control-protein annotation, biochemical, small-molecule microarray, Cy5-labelled CALM1, plus calcium (AID 1112).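 Note: score merges spot fluorescence with signal to noise from triplicate slides.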 The settings on record: Cy5-CALM1 binding fluorescence, higher = more signal.
Assay [6] is described as follows: small-molecule microarray binders of probe aWnt5a, primary screen, biochemical, biotinylated probe, 635/667 nm fluorescence (AID 1113).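 Note: score merges 667 nm fluorescence intensity with signal-to-noise per printed feature.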 The note with it: higher = more signal.
Assay [7] is described as follows: small-molecule microarray binders of probe aShh, primary screen, biochemical, biotinylated probe, 635/667 nm fluorescence (AID 1114).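 Note: probe is biotin-labelled aShh protein from a stem cell growth factor screen; measures binding of labelled protein to compounds printed on the slide; score merges feature fluorescence at 667 nm with signal-to-noise.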 The note with it: higher = more signal.
A short description of assay [8]: small-molecule microarray binders of probe aNog, primary screen, biochemical, biotinylated probe, 635/667 nm fluorescence (AID 1115).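 Note: probe is biotinylated aNog protein used at 0.15 µg/mL for 1 h at 4 C; z-score combines 667 nm fluorescence of each spot with its signal to noise.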 The settings on record: higher = more signal.
Assay [9] has as its target Torsin-1A-interacting protein 1 (Homo sapiens) (UniProt Q5JTV8). Kind of assay: LAP1 binders from COS7 cell lysate, primary screen, small-molecule microarray, 635/667 nm fluorescence (AID 1116). The settings on record: COS7-hLAP1 lysate binding, 635 nm fluorescence, higher = more signal.
Assay [10] deals with Alpha-bungarotoxin (Bungarus multicinctus) (UniProt P60615). Kind of assay: alpha-bungarotoxin binders on microarray, profiling panel, artefact control for SMM control protein annotation, biochemical, small-molecule microarray, Alexa647 label, 635/667 nm fluorescence (AID 1117). The settings on record: alpha-BTX-A647 binding fluorescence, higher = more signal.
Alpha-bungarotoxin (Bungarus multicinctus), sequence (P60615 whole entry, looked up): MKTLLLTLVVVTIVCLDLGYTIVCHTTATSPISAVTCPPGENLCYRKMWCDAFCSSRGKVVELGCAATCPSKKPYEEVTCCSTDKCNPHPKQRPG

Torsin-1A-interacting protein 1 (Homo sapiens), sequence (Q5JTV8 whole entry, looked up): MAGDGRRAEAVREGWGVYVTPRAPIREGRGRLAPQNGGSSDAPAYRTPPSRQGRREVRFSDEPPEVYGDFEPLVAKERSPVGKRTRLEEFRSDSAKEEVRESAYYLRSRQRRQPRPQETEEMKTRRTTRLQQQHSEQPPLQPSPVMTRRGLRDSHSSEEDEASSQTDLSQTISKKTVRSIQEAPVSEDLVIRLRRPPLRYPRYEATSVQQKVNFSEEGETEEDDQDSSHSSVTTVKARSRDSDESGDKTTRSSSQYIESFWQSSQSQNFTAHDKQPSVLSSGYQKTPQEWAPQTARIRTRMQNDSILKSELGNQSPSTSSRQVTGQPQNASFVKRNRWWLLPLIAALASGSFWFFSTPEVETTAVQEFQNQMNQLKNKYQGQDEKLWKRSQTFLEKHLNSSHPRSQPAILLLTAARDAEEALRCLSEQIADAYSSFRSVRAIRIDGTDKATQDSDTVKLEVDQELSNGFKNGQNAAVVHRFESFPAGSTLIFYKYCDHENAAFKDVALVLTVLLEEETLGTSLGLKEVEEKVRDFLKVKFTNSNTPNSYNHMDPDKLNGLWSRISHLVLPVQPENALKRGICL
Left-right determination factor 2 (Homo sapiens), sequence (O00292 whole entry, looked up): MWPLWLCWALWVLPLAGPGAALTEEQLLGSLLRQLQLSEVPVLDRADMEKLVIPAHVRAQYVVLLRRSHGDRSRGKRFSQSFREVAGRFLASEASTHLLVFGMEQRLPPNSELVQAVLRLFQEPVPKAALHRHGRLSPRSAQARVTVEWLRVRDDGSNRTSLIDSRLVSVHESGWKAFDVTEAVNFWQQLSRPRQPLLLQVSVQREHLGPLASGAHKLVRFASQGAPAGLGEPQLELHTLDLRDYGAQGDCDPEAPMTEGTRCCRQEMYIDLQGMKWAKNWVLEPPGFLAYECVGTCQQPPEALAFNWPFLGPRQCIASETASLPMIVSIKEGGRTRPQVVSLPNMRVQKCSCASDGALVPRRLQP

With `COC(=O)[C@@]1(Cc2ccc(F)cc2)[C@H]2c3cc(C(=O)N(C)C)n(Cc4ccc(S(C)(=O)=O)cc4)c3C[C@H]2CN1C(=O)c1ccccc1`, the composite z-score in [1] is -0.164; in assay [3], 0.213; in assay [4] it was 2.54; in [5], 0.497; in assay [6], -0.0125; in assay [7] it was 0.123. In addition, the composite z-score worked out at 1.84 in assay [8], 2.08 in assay [9] and 0.15 in assay [10]. In assay [2], the z-score is -0.328.
Turning to `COc1ccc(C(O)C2C=CC3C(=O)N(c4ccccc4)C(=O)C3N2Nc2ccccc2F)cc1OCc1ccccc1` (stereo not given), the composite z-score in [1] was 1.4; in assay [3] it was -0.477; in [4], 2.15; in [5], 0.983; in [6] it was 0.108; in assay [7], 0.232. Further, the values for the composite z-score in assay [8], in assay [9] and in assay [10] were -0.115, 1.2 and 1.55, respectively. Also, in [2], the z-score is -0.0689.
On to `C=CCOC(=O)[C@H]1[C@@H]2C(=O)O[C@@H](c3ccccc3)[C@@H](c3ccccc3)N2[C@@H](c2ccc(OCCOC(=O)[C@@H]3C[C@@H]4C(=O)N5CCC[C@H]5C(=O)N4[C@@H]3c3cccc(OCCO)c3)cc2)[C@]12C(=O)Nc1ccccc12`, for which the composite z-score in assay [1] is 0.862; in [3] it was 0.91; in assay [4], 0.551; in assay [5] it was 0.0319; in assay [6], 0.0079; in [7] it was 0.0381. The composite z-score in assay [8] is -0.378; in assay [9] it was 0.834; in assay [10], 1.34. The compound further came in with a z-score in assay [2] of -1.24.
As to `CN1C(=O)C2C=CC(C(O)C3=C[C@H]4C[C@@H](C3)C4(C)C)N(Nc3ccccc3)C2C1=O` (stereo not given in full), the composite z-score in [1] is 1.41; in assay [3], 0.269; in assay [4], 0.18; in [5], -0.162; in assay [6], 0.14; in assay [7], 0.13. For the same compound, the composite z-score in assay [8] is 0.612; in assay [9] it was 0.802; in [10] it was 0.647. Moreover, in assay [2], the z-score was -0.181.
As to `COCCOC(=O)N1C(=O)[C@@]2(c3cc(C#CC4=CCCCC4)ccc31)[C@H](c1ccc(O)cc1)N1[C@H](c3ccccc3)[C@H](c3ccccc3)OC(=O)[C@H]1[C@@H]2C(N)=O`, the composite z-score in assay [1] is 1.19; in assay [3], 0.63; in [4], 0.624; in assay [5], 0.0442; in assay [6], -0.0165; in assay [7] it was 0.157. Also, the composite z-score in [8] is -0.564; in assay [9] it was 0.745; in assay [10] it was 1.04. The compound also returned a z-score in [2] of -0.696.
Turning to `COCCOC(=O)N1C(=O)[C@@]2(c3ccccc31)[C@H](c1ccc(O)cc1)N1[C@H](c3ccccc3)[C@H](c3ccccc3)OC(=O)[C@H]1[C@@H]2C(=O)NC[C@H](O)c1ccccc1`, the composite z-score in assay [1] was 0.01; in assay [3], 0.25; in [4], 1.34; in [5], 0.682; in assay [6], -0.0643; in assay [7], 0.289. Also, the composite z-score in [8] was 0.35; in assay [9] it was 0.261; in [10] it was 0.14. Also, in [2], the z-score was -0.296.
As for `O=C1O[C@@H](c2ccccc2)[C@@H](c2ccccc2)N2[C@@H](c3ccc(OCCO)cc3)[C@]3(C(=O)Nc4ccccc43)[C@@H](C(=O)NC[C@H](O)c3ccccc3)[C@H]12`, the composite z-score in assay [1] is 1.28; in [3] it was 1.04; in assay [4], 0.158; in assay [5], 0.0233; in [6], -0.0768; in assay [7], -0.2. The composite z-score turned out to be 0.0597 in assay [8], 1.3 in assay [9] and 0.362 in assay [10]. In assay [2], this compound yielded a z-score of -2.1.
With `COC(=O)[C@@]1(Cc2ccccc2)[C@H]2c3cc(C(=O)N4CCCC4)n(Cc4cccc5ccccc45)c3C[C@H]2CN1C(=O)c1ccccc1`, the composite z-score in [1] is 0.696; in [3], -0.188; in assay [4], 1.51; in assay [5], 1.42; in assay [6] it was 0.816; in [7], 1.96. Further, the figures for the composite z-score in [8], in assay [9] and in assay [10] were 0.714, 0.434 and 0.645, respectively. The z-score in assay [2] was -1.55.
As to `C=CCOC(=O)[C@@H]1[C@H]2C(=O)O[C@H](c3ccccc3)[C@H](c3ccccc3)N2[C@H](c2ccc(OCCOC(=O)[C@@H]3C[C@@H]4C(=O)N[C@@H](Cc5ccccc5)C(=O)N4[C@@H]3c3ccc(O)cc3)cc2)[C@@]12C(=O)Nc1ccc(I)cc12`, the composite z-score in [1] was 1.38; in [3], 0.56; in assay [4], 0.75; in [5], 0.299; in assay [6] it was -0.0981; in [7], 0.178. In addition, the composite z-score in assay [8] was -0.0784; in [9] it was -0.289; in [10] it was 1.02. In [2], this compound had a z-score of -0.726.
As to `C=C(CCCC)/C(=C/C[C@@H](OC(C)=O)c1ccccc1OCCO)c1cnc2ccccc2c1`, the composite z-score is 0.75 in assay [1]; 0.157 in assay [3]; -0.0416 in assay [4]; -0.418 in assay [5]; -0.124 in assay [6]; -0.0977 in assay [7]. Moreover, the composite z-score worked out at 0.369 in [8], 0.44 in assay [9] and 0.157 in assay [10]. Besides, the z-score in assay [2] was -2.25.
Regarding `CC(=O)NCCCC[C@@H]1NC(=O)[C@@H]2C[C@H](C(=O)NCCCCN(C)C)[C@H](c3cccc(OCCO)c3)N2C1=O`, the composite z-score was -0.426 in assay [1]; -0.419 in assay [3]; 0.017 in [4]; 0.0573 in [5]; -0.0944 in assay [6]; 0.0048 in assay [7]. For the same compound, the figures for the composite z-score in assay [8], in [9] and in assay [10] were -0.0474, -1.4 and 0.473, respectively. Also, the z-score in assay [2] was 0.471.
With `O=C(C1N=C(c2ccc(OCCCO)cc2)N(c2ccccc2)O1)N1CCOCC1` (stereo not given), the composite z-score in [1] was 1.37; in assay [3], 0.677; in assay [4], 1.29; in [5], 0.335; in assay [6] it was -0.0445; in assay [7], 0.465. The figures for the composite z-score in assay [8], in assay [9] and in assay [10] were -0.492, 0.832 and 1.12, respectively. In addition, the z-score in [2] was -2.11.
For `COCCOC(=O)N1C(=O)[C@@]2(c3cc(C#CC4=CCCCC4)ccc31)[C@H](C(=O)N1CCc3cc(OC)c(OC)cc3C1)[C@H]1C(=O)O[C@H](c3ccccc3)[C@H](c3ccccc3)N1[C@@H]2c1ccc(OCCO)cc1`, the composite z-score in assay [1] is 1.07; in assay [3], 0.744; in assay [4], 0.526; in assay [5], 0.269; in assay [6], 0.048; in assay [7], -0.428. Further, the composite z-score was 0.575 in assay [8], 0.929 in assay [9] and 1.07 in [10]. In assay [2], the z-score was -0.44.
`CN(C)CCCNC(=O)[C@@]1(C)c2ccccc2C(=O)N(Cc2cc(F)cc(C(F)(F)F)c2)[C@H]1c1ccc(CO)cc1`: the composite z-score in assay [1] is -0.0947; in [3], -1.66; in [4], -0.483; in assay [5] it was -0.643; in assay [6], -0.251; in [7] it was 0.0121. Also, the composite z-score is 0.338 in assay [8], -0.94 in [9] and 1.32 in [10]. The compound further had a z-score in assay [2] of -1.8.
In the case of `COc1ccc(C(O)C2C=CC3C(=O)NC(=O)C3N2Nc2ccccn2)c2ccccc12` (stereo not given), the composite z-score is -0.266 in [1]; 0.315 in [3]; -0.0051 in [4]; -0.194 in assay [5]; -0.219 in [6]; 0.147 in [7]. The results for the composite z-score in [8], in assay [9] and in [10] were -0.0863, -0.259 and 0.172, respectively. Moreover, the z-score in assay [2] was determined as 0.307.
For `COC(=O)[C@@]1(Cc2ccc(F)cc2)[C@@H]2[C@@H](CC(=O)[C@H]2CC(=O)C(=O)N(C)C)CN1C(=O)c1ccccc1`, the composite z-score is 1.44 in [1]; -0.211 in assay [3]; 1.29 in [4]; 0.352 in assay [5]; 0.24 in assay [6]; 0.522 in [7]. The figures for the composite z-score in assay [8], in assay [9] and in assay [10] were 1.41, 1.08 and 1.15, respectively. The compound further had a z-score in assay [2] of -2.53.
